Source: PubChem BioAssay (several laboratories)
Glyco luc inh = increase of ERlucT glycosylation luciferase signal, primary screen, N-linked glycosylation inhibitor project, D54 ERlucT cells, luminescence, set 2. D54 ERlucT glycosylation luciferase reporter, 24 h; percent of 100 nM tunicamycin response. reporter increase, % at 12.5 µM. 0.23% of 360,000 active;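 active means mean luciferase reporter signal, scaled so untreated is 0 and the glycosylation-blocking control 100, at or above a set limit in every replicate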;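 further: luciferase carries N-glycosylation sites so blocking glycosylation raises the light; 0% = median of neutral control wells and 100% = median of 100 nM tunicamycin wells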
ABCB6 inh 2 = ABCB6 transporter inhibitors, primary screen, K562-ABCB6 cells, flow cytometry, MLPCN library. AID 602162, 2011. K562-ABCB6 porphyrin accumulation, 1 h; active compounds read low. 0.19% of 360,000 active. fluorescence ratio to DMSO, % at 10 µM. ATP-binding cassette sub-family B member 6 (Homo sapiens), Q9NP58;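 active means fluorescence ratio to DMSO below 75%, the collection mean minus 3 SD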;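 further: signal is porphyrin accumulated inside mitochondria; 100% equals median channel fluorescence of DMSO control wells; lower ratio means ABCB6 inhibition with less porphyrin fluorescence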
Myeloid diff 2 = induction of myeloid progenitor differentiation, primary screen, cell-based, flow cytometry, MLPCN library. ER-HoxA9 myeloid progenitors, lysozyme-GFP differentiation. calls only at 10 µM. 1% of 360,000 active. AID 624256, 2012;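 active means normalized GFP-positive differentiation at or above the plate's own cutoff, the solvent-only control mean plus 3 SD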;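 further: cells exposed to compound for four days before flow analysis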
Vif inh = HIV Vif self-association inhibitors, primary screen, imaging, HEK293T, single point. 0.35% of 340,000 active. AID 602346, 2012. inhibition, % at 7.49 µM. HEK293T cells, Vif self-association by quenched fluorescence, 24 h; in the data active means inhibition above about 50%, passing the limit was not always enough
RAD54 branch = inhibitors of human RAD54 branch migration, primary screen, biochemical, fluorescence, single point; AID 602329, 2012; RAD54 Holliday junction branch migration, FAM/BHQ fluorescence; DNA repair and recombination protein RAD54-like (Homo sapiens), Q92698; 0.14% of 360,000 active; inhibition, % at 10.4 µM;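 active means mean normalized replicate activity at least 40 and at least half of replicates scoring 40 or more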;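 further: 0% = median of neutral control wells and 100% = median of positive control wells; inhibitors cause a drop in the FAM fluorescence signal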
Active calls of the source: *; i = inactive; ? = inconclusive; . = not tested or not shown; + = active, no number. A selection: hits, their analogues and other compounds. The true share with any hit is near 1.6%.

SMILES | Glyco luc inh | ABCB6 inh 2 | Myeloid diff 2 | Vif inh | RAD54 branch
CC(=O)Cc1cc(O)c2ccccc2c1OC(=O)c1ccc(Br)cc1 | -0.9 | 99.0 | + | ? | .
COc1ccc(Sc2cnn(-c3ccccc3)c(=O)c2Cl)cc1 | -5.6 | 99.0 | i | 50.8* | -0.7
CC(C)(C)C(=O)NC(=S)NNC(=O)c1ccc(-c2ccccc2)cc1 | 9.6 | 98.0 | + | -7.7 | -4.9
COCC(=O)N(C)C[C@H]1Oc2ncc(C#C[C@@H](C)O)cc2C(=O)N([C@@H](C)CO)C[C@H]1C | . | . | . | . | -4.7
O=[N+]([O-])c1ccc(-c2ccc(/C=N/Nc3nc(N4CCCCC4)nc(N4CCCCC4)n3)o2)cc1 | 1.9 | i | + | 7.1 | .
O=C(OCC(=O)c1c[nH]c2ccccc12)c1cc(S(=O)(=O)N2CCOCC2)ccc1F | -0.1 | 104.0 | i | -0.8 | 1.3
CCCN(C)C[C@@H]1OCCCC[C@H](C)Oc2ccc(NC(=O)Nc3ccc(C(F)(F)F)cc3)cc2C(=O)N([C@@H](C)CO)C[C@@H]1C | . | . | . | . | 3.5
COc1ccc(C(=O)c2coc3ccc(O)c(CN4CCCCC4)c23)cc1 | -6.2 | 96.0 | + | -6.1 | 16.2
Cc1ccc(CNc2ccc3c(c2)OCO3)cc1 | 4.9 | 850.0 | + | 62.5* | 2.8
CC(=O)c1ccc(N2CCN(C(=O)CCCn3c(=O)[nH]c4ccc(Br)cc4c3=O)CC2)cc1 | 1.9 | 96.0 | i | -0.1 | .
COc1cccc(/C=N/NC(=O)C(=O)Nc2ccccc2OC(F)(F)C(F)F)c1O | -7.2 | 97.0 | + | 3.2 | .
C[C@H](CO)N1C[C@H](C)[C@@H](CN(C)Cc2ccc(Cl)c(Cl)c2)OCCCC[C@H](C)Oc2ccc(NS(=O)(=O)c3ccc(Cl)cc3)cc2C1=O | . | . | . | . | 4.8
COc1ccc(CCNc2ccc(C(CC(N)=O)NC(=O)c3ccccc3)cc2[N+](=O)[O-])cc1 (stereo unspecified) | -0.1 | 90.0 | + | . | -5.0
Cc1ccccc1NC(=O)c1cccc(S(=O)(=O)N2CCCCC2)c1 | -0.4 | 96.0 | i | 5.7 | 3.1
COc1ccc(NC(=O)CCN2C(=O)C3CC=CCC3C2=O)cc1S(=O)(=O)N1CCCCC1 (stereo unspecified) | -0.1 | 100.0 | i | 72.9* | -5.0
CNC(=O)C[C@@H]1CC[C@H]2[C@H](COc3ccc(NC(=O)Nc4cccc(F)c4)cc3C(=O)N2C)O1 | . | . | . | . | -0.2
O=C(CN1CCOCC1)N[C@@H]1CC[C@H](CCNC(=O)C2CCC2)O[C@H]1CO | . | . | . | . | -0.9
O=C(Nc1ccc(F)cc1)Nc1ccc2c(c1)[C@H]1C[C@H](CC(=O)N3CCCCC3)O[C@H](CO)[C@H]1O2 | . | . | . | . | 1.4
COc1ccc(-c2cn3cc(C(F)(F)F)cc(Cl)c3n2)cc1 | 7.5 | 101.0 | + | 11.0 | .
CCOC(=O)N1CCN(C(=O)c2cccc(N3C(=O)NC4CC3(C)Oc3ccc(Cl)cc34)c2)CC1 (stereo unspecified) | 29.3* | 98.0 | i | 0.1 | 0.3
CO[C@@H]1CN(C)C(=O)c2cc(NC(=O)C3CCC3)ccc2OC[C@@H](C)N(Cc2ccncc2)C[C@H]1C | . | . | . | . | 4.4
COc1ccc(NC(=O)CCS(=O)(=O)c2ccc(Cl)cc2)cc1 | 1.4 | 122.0 | + | 1.8 | 4.7
CNc1ccccc1C(C)(C)c1cc(-c2cccc(OC)c2)no1 | -9.7 | i | + | -0.1 | .
CCCCn1c(/C=C/c2ccco2)nc2ccccc21 | 3.2 | 98.0 | i | 4.0 | 7.1
COc1cc(CN2CCc3c([nH]c4ccccc34)C2)cc(OC)c1 | 4.1 | 121.0 | + | -4.7 | 13.1
CCc1ccc(-c2cc(C(=O)N/N=C/c3ccccn3)[nH]n2)cc1 | 2.9 | 90.0 | i | -2.1 | .
C[C@H]1CCCCO[C@@H](CN(C)C(=O)Nc2ccc(F)cc2)[C@@H](C)CN([C@@H](C)CO)C(=O)c2cc(NS(C)(=O)=O)ccc2O1 | . | . | . | . | -5.0
CC1(C)S[C@@H]2[C@H](NC(=O)[C@H](N)c3ccc(O)cc3)C(=O)N2[C@H]1C(=O)O | 0.3 | 98.0 | i | -1.9 | -17.8
Cc1cc(C)c2[nH]c(C)c(CN3CCCCCC3)c(=O)c2c1 | 2.7 | 141.0 | + | 0.7 | 2.7
COC(=O)c1ccc(C2Nc3ccccc3NC3=C2C(=O)CC(C)(C)C3)cc1 (stereo unspecified) | -0.7 | 101.0 | i | 4.6 | -4.2
